Measured values reported in PubChem BioAssay (NCATS).
Results filed as inconclusive are left out. Activity calls are given as the source filed them. Calls follow the shape of the dose curve; as a rule, active = well fitted curve in the direction sought with a large enough effect; inconclusive = small, poorly fitted or top-dose-only effect, or another doubt; inactive = no such curve, though single readings can be large; an effect the other way counts as inactive or inconclusive.

What was measured:
[1] = biological target: Rap guanine nucleotide exchange factor 3 (Homo sapiens) (UniProt O95398); test: Confirmatory qHTS for agonist of cAMP-regulated guanine nucleotide exchange factor 3 (EPAC1) (AID 1645881);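 also: EPAC1 catalysed release of BODIPY-GDP from Rap1B seen as fluorescence loss; 100% = effect of cAMP agonist control; nearly all actives have a fitted effect of over 75% in size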
Chain of Rap guanine nucleotide exchange factor 3 (Homo sapiens) (O95398 whole entry, looked up): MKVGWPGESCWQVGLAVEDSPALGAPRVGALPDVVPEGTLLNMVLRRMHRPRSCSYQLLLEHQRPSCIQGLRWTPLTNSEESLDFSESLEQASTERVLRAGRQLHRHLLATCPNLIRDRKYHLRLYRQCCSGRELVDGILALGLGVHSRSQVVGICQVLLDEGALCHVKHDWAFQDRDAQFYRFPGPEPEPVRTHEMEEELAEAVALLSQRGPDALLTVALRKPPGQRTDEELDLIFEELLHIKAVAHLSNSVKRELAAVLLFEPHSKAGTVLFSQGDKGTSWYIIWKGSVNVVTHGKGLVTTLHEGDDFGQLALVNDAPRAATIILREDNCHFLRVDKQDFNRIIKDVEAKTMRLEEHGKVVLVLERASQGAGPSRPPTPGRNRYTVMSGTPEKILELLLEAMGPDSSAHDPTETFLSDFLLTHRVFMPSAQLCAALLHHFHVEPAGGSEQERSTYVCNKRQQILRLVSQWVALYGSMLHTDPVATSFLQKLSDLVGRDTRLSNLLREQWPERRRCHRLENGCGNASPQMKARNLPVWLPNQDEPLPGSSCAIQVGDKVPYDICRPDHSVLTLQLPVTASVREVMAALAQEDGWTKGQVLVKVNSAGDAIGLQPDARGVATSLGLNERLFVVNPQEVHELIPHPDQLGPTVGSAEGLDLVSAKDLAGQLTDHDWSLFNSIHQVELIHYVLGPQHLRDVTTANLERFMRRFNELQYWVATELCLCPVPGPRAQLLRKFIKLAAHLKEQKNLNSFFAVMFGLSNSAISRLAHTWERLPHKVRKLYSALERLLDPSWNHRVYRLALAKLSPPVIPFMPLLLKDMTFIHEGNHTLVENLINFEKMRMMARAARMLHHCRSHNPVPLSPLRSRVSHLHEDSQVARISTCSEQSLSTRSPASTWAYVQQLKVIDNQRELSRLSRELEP

[2] = biological target: Rap guanine nucleotide exchange factor 4 (Homo sapiens) (UniProt Q8WZA2); test: Confirmatory qHTS for agonist of cAMP-regulated guanine nucleotide exchange factor 4 (EPAC2) (AID 1645884);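 also: nucleotide exchange releases bodipy-GDP from Rap1 and this lowers its fluorescence; % is scaled to controls: 0 for no effect and ±100 for the full control effect; nearly all actives have a fitted effect of over 65% in size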
Chain of Rap guanine nucleotide exchange factor 4 (Homo sapiens) (Q8WZA2 whole entry, looked up): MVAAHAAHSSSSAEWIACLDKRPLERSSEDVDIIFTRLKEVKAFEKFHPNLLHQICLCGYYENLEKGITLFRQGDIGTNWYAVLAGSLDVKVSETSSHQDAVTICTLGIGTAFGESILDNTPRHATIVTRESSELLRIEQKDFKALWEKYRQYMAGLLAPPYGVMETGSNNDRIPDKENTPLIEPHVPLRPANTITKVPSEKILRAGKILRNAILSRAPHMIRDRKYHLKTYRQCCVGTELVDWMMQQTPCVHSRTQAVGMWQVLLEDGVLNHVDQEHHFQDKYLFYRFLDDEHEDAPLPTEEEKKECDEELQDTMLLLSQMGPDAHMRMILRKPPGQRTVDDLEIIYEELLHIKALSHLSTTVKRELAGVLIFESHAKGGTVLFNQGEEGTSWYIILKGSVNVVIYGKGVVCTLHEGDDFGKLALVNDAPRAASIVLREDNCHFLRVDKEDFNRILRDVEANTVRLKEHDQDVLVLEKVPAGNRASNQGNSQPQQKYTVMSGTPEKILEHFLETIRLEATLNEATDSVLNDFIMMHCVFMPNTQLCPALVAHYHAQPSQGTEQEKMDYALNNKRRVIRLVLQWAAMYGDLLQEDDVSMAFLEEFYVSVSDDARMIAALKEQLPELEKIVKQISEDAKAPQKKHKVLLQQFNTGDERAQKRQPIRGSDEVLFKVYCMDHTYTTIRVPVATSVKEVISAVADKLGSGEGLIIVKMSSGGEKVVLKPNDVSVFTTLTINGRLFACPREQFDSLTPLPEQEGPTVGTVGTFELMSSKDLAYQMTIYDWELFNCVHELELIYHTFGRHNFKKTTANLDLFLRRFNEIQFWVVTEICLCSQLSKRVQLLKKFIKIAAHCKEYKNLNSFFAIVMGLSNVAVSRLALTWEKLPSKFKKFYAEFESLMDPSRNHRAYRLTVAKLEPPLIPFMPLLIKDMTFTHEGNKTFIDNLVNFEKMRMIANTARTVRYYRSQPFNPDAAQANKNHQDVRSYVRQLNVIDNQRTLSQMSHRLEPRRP

[3] = biological target: Rap guanine nucleotide exchange factor 4 (Homo sapiens) (UniProt Q8WZA2); test: Confirmatory qHTS for antagonist of cAMP-regulated guanine nucleotide exchange factor 4 (EPAC2) (AID 1645885); also: nearly all actives have a fitted effect of over 25% in size; also: potency is read from the fitted curve at half-maximal effect; as to activity change, negative = inhibition: % is scaled to controls: 0 for no effect and ±100 for the full control effect
[4] = biological target: Rap guanine nucleotide exchange factor 3 (Homo sapiens) (UniProt O95398); test: Counterscreen qHTS for antagonist of cAMP-regulated guanine nucleotide exchange factor 3 (EPAC1) (AID 1645888);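 also: fluorescence loss as bound BODIPY-GDP is released from Rap1B; % of control where 0% means no effect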
In short: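 Rap1B–BODIPY-GDP (250 nM) with 50 uM GDP; compounds pin-transferred to 9.74 nM–152 uM final (activator) or from 7.32 nM upwards (inhibitor). Fluorescence Ex/Em 480/540 nm read at 5 and 30 min, then after adding cAMP or buffer, at room temperature.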

Cc1ccc(C)c(Cn2c(C3CC(=O)N(c4ccccc4C)C3)nc3ccccc32)c1 (stereo not drawn)
inactive: Potency [1] | Potency [2] | Potency [3] | Potency [4]

CS(=O)(=O)c1ccc(C(=O)NCCN2C(=O)S/C(=C\c3cccnc3)C2=O)cc1[N+](=O)[O-]
inactive: Potency [1] | activation [2] 1.36% [at 17.1 µM, percent relative to cAMP agonist control] | Potency [3] | activity change, negative = inhibition [4] -27.7% [at 30.8 µM]

Cc1cccn2c(=O)c3cc(C#N)c(=NC(=O)c4ccccc4)n(Cc4ccco4)c3nc12
inactive: Potency [1] | activation [2] 11% [at 17.1 µM, percent relative to cAMP agonist control] | Potency [3] | activity change, negative = inhibition [4] 15.9% [at 30.8 µM]

COc1cc2c(cc1OC)C(COc1cc(C)cc(C)c1)N(C(C)=O)CC2 (stereo not drawn)
inactive: Potency [1] | activation [2] -1.36% [at 17.1 µM, percent relative to cAMP agonist control] | Potency [3] | activity change, negative = inhibition [4] -10.1% [at 30.8 µM]

Cc1ccc(C)c(-c2ccc(=O)n(Cc3c(F)cccc3Cl)n2)c1
inactive: Potency [1] | Potency [2] | Potency [3] | Potency [4]

O=c1[nH]cc(N=Cc2cc(Cl)cc(Cl)c2O)c(=O)[nH]1
inactive: Potency [1] | Potency [2] | Potency [3] | Potency [4]

CC[C@@H]1CC=C[C@H]2[C@H]1C(=O)N(Cc1ccccc1)[C@H]2c1ccc(OC)c(Cl)c1
inactive: Potency [1] | Potency [2] | Potency [3] | Potency [4]

CCOc1ccccc1NC(=O)CN1C(=O)COc2ccc(S(=O)(=O)NC3CCCC3)cc21
inactive: Potency [1] | Potency [2] | outcome [3] inactive [at 12.7 µM] | Potency [4]

CCOC(=O)C1=C(C)NC(C)=C(C(=O)OCC)C1c1cccc([N+](=O)[O-])c1
inactive: Potency [1] | activation [2] 8.4% [at 17.1 µM, percent relative to cAMP agonist control] | Potency [3] | activity change, negative = inhibition [4] 3.16% [at 30.8 µM]

O=C(COC(=O)C1(c2ccc(Cl)cc2)CCCC1)NCc1ccco1
inactive: Potency [1] | Potency [2] | Potency [4]
active: Potency [3] 75.7 µM

CC(C)Cc1ccc(CN2C(C(C)C)C(=O)N(Cc3cn(CCC4OCCO4)nn3)CCS2(=O)=O)cc1 (stereo not drawn)
inactive: Potency [1] | activation [2] 4.64% [at 17.1 µM, percent relative to cAMP agonist control] | Potency [3] | activity change, negative = inhibition [4] -13.5% [at 30.8 µM]

CC1=C(C(=O)Nc2ccccc2)C(c2ccc[nH]2)n2ncnc2N1 (stereo not drawn)
inactive: Potency [1] | Potency [2] | Potency [3] | Potency [4]

CN(CCOc1ccc(Br)cc1)C(=O)CNC(=O)c1ccc2ccccc2c1
inactive: Potency [1] | activation [2] 0.226% [at 17.1 µM, percent relative to cAMP agonist control] | Potency [3] | activity change, negative = inhibition [4] -17.3% [at 30.8 µM]

Oc1ccc(NCc2ccccc2OCc2ccccc2F)cc1
inactive: Potency [1] | Potency [2] | Potency [3] | Potency [4]

CC1=NN(c2ccccc2)C(=O)C1C(=O)c1cc([N+](=O)[O-])cc([N+](=O)[O-])c1 (stereo not drawn)
inactive: Potency [1] | Potency [2] | Potency [3] | Potency [4]

O=C(/C=C/c1ccco1)Nc1nc(-c2ccccn2)cs1
inactive: Potency [1] | Potency [2] | Potency [3] | Potency [4]

CC(C)C1COC(c2cccn2Cc2ccccc2Cl)=N1 (stereo not drawn)
inactive: Potency [1] | activation [2] 14.2% [at 17.1 µM, percent relative to cAMP agonist control] | Potency [3] | activity change, negative = inhibition [4] -4.02% [at 30.8 µM]

Cc1cc(/C=C2\SC(=S)NC2=O)c(C)n1-c1cccc(O)c1
inactive: Potency [1] | Potency [2] | Potency [3] | Potency [4]

CC(C)C(CCNC(=O)CC(Cc1ccccc1)c1ccco1)c1ccco1 (stereo not drawn)
inactive: Potency [1] | activation [2] 3.03% [at 17.1 µM, percent relative to cAMP agonist control] | Potency [3] | activity change, negative = inhibition [4] 24.9% [at 30.8 µM]

CCc1nc2c(OCc3ccc(C(F)(F)F)cc3)cccn2c1N(C)C(=O)C(C)C
inactive: Potency [1] | activation [2] -0.706% [at 17.1 µM, percent relative to cAMP agonist control] | Potency [3] | activity change, negative = inhibition [4] -5.96% [at 30.8 µM]

COc1ccccc1Nc1cc2cc(Br)ccc2c(=O)[nH]1
inactive: Potency [1] | Potency [2] | Potency [3] | Potency [4]

Cc1ccc(CNc2nc(NCc3ccccc3)nc3ccsc23)c(C)c1
inactive: Potency [1] | Potency [2] | Potency [3] | Potency [4]

O=C(/C=C/c1ccc(-c2ccccc2[N+](=O)[O-])o1)c1ccco1
inactive: Potency [1] | activation [2] 7.95% [at 17.1 µM, percent relative to cAMP agonist control] | Potency [3] | activity change, negative = inhibition [4] 9.73% [at 30.8 µM]

COc1cn(-c2ccccc2)nc1C(=O)Nc1ccc(C)cc1Cl
active: Potency [3] 95.3 µM
inactive: Potency [1] | Potency [2] | Potency [4]

CC(C)CC(NS(=O)(=O)OCC(Cl)(Cl)Cl)c1ccccc1 (stereo not drawn)
inactive: Potency [1] | activation [2] 5.17% [at 17.1 µM, percent relative to cAMP agonist control] | Potency [3] | activity change, negative = inhibition [4] -22.9% [at 30.8 µM]

CC1OC(CC(=O)O)CC2=C1C(=O)c1c(O)cccc1C2=O (stereo not drawn)
inactive: Potency [1] | Potency [2] | Potency [3] | Potency [4]

CCn1c(=O)c(C(=O)Nc2ccccc2S(N)(=O)=O)c(O)c2ccccc21
inactive: Potency [1] | Potency [2] | Potency [3] | Potency [4]

COc1ccc(NC(=S)N(CCCN2CCOCC2)C(C)c2cc3cccc(OC)c3o2)cc1 (stereo not drawn)
inactive: Potency [1] | Potency [2] | Potency [3] | Potency [4]

CCOC(=O)c1ccccc1NC(=O)c1c(C)oc2ncnc(N3CCOCC3)c12
inactive: Potency [1] | Potency [2] | Potency [3] | Potency [4]

O=C1C=C(Nc2cccc3cccnc23)c2ccccc2C1=O
inactive: Potency [1] | Potency [2] | Potency [3] | Potency [4]

O=C(N/N=C/c1ccc(O)c(O)c1)c1ccc(CSc2cccc3cccnc23)cc1
inactive: Potency [1] | activation [2] 14.6% [at 17.1 µM, percent relative to cAMP agonist control] | Potency [3] | activity change, negative = inhibition [4] 41.8% [at 30.8 µM]

Oc1c(C(Nc2nccs2)c2ccc(C(F)(F)F)cc2)ccc2cccnc12 (stereo not drawn)
inactive: Potency [1] | activation [2] -2.43% [at 17.1 µM, percent relative to cAMP agonist control] | Potency [3] | activity change, negative = inhibition [4] -18% [at 30.8 µM]

COCOCCn1cc(CN2CCS(=O)(=O)N(Cc3ccc(-c4ccccc4)cc3)C(CC(C)C)C2=O)nn1 (stereo not drawn)
active: Potency [3] 3.01 µM
inactive: Potency [1] | activation [2] 4.12% [at 17.1 µM, percent relative to cAMP agonist control] | activity change, negative = inhibition [4] -6.67% [at 30.8 µM]

O=C1C(=O)c2ccc(-c3ccccc3)cc2-c2ccccc21
inactive: Potency [1] | Potency [2] | Potency [3] | Potency [4]

CCc1nc2c(OCc3ccc(C(F)(F)F)cc3)cccn2c1N(C)C(=O)c1ccc(C)cc1
inactive: Potency [1] | Potency [2] | Potency [3] | Potency [4]

COc1cc(OC)cc(C(=O)Nc2ccc(NC(=O)c3ccco3)c(Cl)c2)c1
inactive: Potency [1] | Potency [2] | Potency [3] | Potency [4]

Cc1ccc(N=Cc2c(O)c3ccccc3n(C)c2=O)cc1
inactive: Potency [1] | Potency [2] | Potency [3] | Potency [4]

Cc1occc1-c1nnc(SCC(=O)c2cc3ccccc3oc2=O)o1
inactive: Potency [1] | activation [2] -0.174% [at 17.1 µM, percent relative to cAMP agonist control] | Potency [3] | activity change, negative = inhibition [4] -0.143% [at 30.8 µM]

CC(C)CCn1c(Oc2ccccc2Cl)nc2c1c(=O)n(C)c(=O)n2C
inactive: Potency [1] | Potency [2] | Potency [3] | Potency [4]

CC(C)Cc1ccc(CN2CCCC(NC(=O)c3cnc4ccccn4c3=O)C2)cc1 (stereo not drawn)
inactive: Potency [1] | activation [2] 12.4% [at 17.1 µM, percent relative to cAMP agonist control] | Potency [3] | activity change, negative = inhibition [4] 5.64% [at 30.8 µM]

COc1ccc(OCc2nc3ccccc3n2C(C)c2ccccc2)cc1 (stereo not drawn)
inactive: Potency [1] | Potency [2] | Potency [3] | Potency [4]

CCc1nc2c(OCc3ccc(OC)cc3)cccn2c1N(C)C(=O)c1ccc(OC)cc1
inactive: Potency [1] | Potency [2] | Potency [3] | Potency [4]

COc1ccc(/C=C/C(=O)Oc2ccc(C)c(C)c2)cc1OC
inactive: Potency [1] | Potency [2] | Potency [3] | Potency [4]

CC1CC2(NC(=O)NC2=O)C(C)CN1C (stereo not drawn)
inactive: Potency [1] | Potency [2] | Potency [3] | Potency [4]

Nc1c2c(=O)[nH]c(O)cc2nn1-c1ccccc1
inactive: Potency [1] | Potency [2] | Potency [3] | Potency [4]

Cc1cc(CSc2ccc(Cl)cc2)ccc1N
inactive: Potency [1] | Potency [2] | Potency [3] | Potency [4]

Cc1cccc(Nc2nnc(-c3ccc(N4CCOCC4)c([N+](=O)[O-])c3)c3ccccc23)c1
inactive: Potency [1] | Potency [2] | Potency [3] | Potency [4]

Cc1nnc(SCC(=O)NCc2ccccc2F)c2nn(-c3ccc(Cl)cc3)c(C)c12
inactive: Potency [1] | Potency [2] | Potency [3] | Potency [4]

Cn1c(/N=C/c2c(O)ccc3ccccc23)nc2ccccc21
inactive: Potency [1] | Potency [2] | Potency [3] | Potency [4]

O=C(N/N=C/c1coc2ccc(Cl)cc2c1=O)c1cc(O)cc(O)c1
inactive: Potency [1] | Potency [2] | Potency [3] | Potency [4]

Cc1ccccc1C(=O)Nc1cccc(C(=O)N/N=C/c2cc(Cl)cc([N+](=O)[O-])c2O)c1
inactive: Potency [1] | Potency [2] | Potency [3] | Potency [4]

COC(=O)[C@]12CCCCC=C1N(CCC1=CCCCC1)C(=O)[C@H](CC(=O)NCc1cccc(C(F)(F)F)c1)C2
inactive: Potency [1] | activation [2] 0% [at 17.1 µM, percent relative to cAMP agonist control] | Potency [3] | activity change, negative = inhibition [4] -9.47% [at 30.8 µM]
